Test results: article PMC4336329 (PLoS ONE, 2015)
Among all 310,000 compounds or so, about 14,000 (4.5%) showed an effect of 50% or more. The effect is printed as a negative number. The full list was thinned out, with strong results kept by preference.

What follows are compounds tested against human ether-à-go-go-related gene (hERG) potassium channel (human, UniProt Q12809) (assay: primary screen, population patch clamp on CHO cells stably expressing hERG; higher = less effect of the substance).
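Also: peak tail current of the secondary pulse compared with the same well before compound.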

Chain of human ether-à-go-go-related gene (hERG) potassium channel (Q12809 whole entry, looked up): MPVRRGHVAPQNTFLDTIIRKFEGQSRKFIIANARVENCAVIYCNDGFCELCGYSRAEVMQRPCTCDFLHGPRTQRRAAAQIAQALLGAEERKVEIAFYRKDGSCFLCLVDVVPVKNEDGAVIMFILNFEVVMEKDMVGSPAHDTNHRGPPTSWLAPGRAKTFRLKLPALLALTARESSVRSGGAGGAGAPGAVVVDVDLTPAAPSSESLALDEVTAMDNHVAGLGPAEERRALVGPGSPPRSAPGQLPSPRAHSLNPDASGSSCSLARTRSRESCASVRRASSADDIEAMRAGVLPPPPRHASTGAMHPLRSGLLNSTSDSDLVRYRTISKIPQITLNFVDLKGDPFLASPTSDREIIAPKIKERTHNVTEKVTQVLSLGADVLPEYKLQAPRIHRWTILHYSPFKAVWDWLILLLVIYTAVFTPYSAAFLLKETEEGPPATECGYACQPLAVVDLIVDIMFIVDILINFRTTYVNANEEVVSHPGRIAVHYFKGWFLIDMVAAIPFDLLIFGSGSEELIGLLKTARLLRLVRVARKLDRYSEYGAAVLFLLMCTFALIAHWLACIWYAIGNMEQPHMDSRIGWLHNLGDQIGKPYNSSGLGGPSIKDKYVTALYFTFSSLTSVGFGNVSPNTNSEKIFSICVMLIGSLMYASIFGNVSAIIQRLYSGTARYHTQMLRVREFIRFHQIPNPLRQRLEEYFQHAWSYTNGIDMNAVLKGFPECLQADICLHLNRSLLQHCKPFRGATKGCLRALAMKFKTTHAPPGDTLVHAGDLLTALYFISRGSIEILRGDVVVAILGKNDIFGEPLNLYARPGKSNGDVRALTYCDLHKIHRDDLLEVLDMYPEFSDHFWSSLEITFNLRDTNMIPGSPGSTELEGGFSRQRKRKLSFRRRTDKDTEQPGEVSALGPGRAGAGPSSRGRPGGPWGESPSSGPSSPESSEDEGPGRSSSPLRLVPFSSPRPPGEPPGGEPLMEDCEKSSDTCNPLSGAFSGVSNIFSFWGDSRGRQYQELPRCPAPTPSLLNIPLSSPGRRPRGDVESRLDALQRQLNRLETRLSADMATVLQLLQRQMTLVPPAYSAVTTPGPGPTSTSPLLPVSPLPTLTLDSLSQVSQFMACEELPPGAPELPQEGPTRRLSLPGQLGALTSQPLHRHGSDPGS

| SMILES | hERG current change (%, negative = inhibition) at 10uM [%] |
| --- | --- |
| O=C(c1ccc2c(=O)n3c(nc2c1)CCCCC3)N1CCN(c2ccc([N+](=O)[O-])cc2)CC1 | -73 |
| CCOc1ccc(N(CC(=O)NCCSCc2ccc(Cl)cc2)S(C)(=O)=O)cc1 | 4.71 |
| OCCC#Cc1ccc(CN2CCN(Cc3ccsc3)C(CCO)C2)cc1 (stereo not drawn) | -4.59 |
| CC1CCC(C(C)C)C(OC(=O)CSc2nc(N)cc(=O)[nH]2)C1 (stereo not drawn) | 12.7 |
| CCN(CC)CCCN(Cc1cc2cc3c(cc2[nH]c1=O)OCO3)C(=S)Nc1ccccc1 | -45.9 |
| C[C@H](CCC(=O)O)[C@H]1CC[C@H]2[C@@H]3CC[C@@H]4C[C@H](O)CC[C@]4(C)[C@H]3C[C@H](O)[C@]12C | 11.8 |
| NC(=O)CC(NC(=O)c1ccccc1)c1ccc(NC2CCN(Cc3ccccc3)CC2)c([N+](=O)[O-])c1 (stereo not drawn) | 1.08 |
| NC(=O)c1ccccc1NC(=O)CN1CCN(Cc2ccccc2)CC1 | -78.3 |
| CCCc1cnc(NCCNCC(O)COc2ccc(Cl)c(Cl)c2)nc1 (stereo not drawn) | -71.2 |
| Cc1ccc(-c2nc3ccc(NS(=O)(=O)c4ccccc4)cc3[nH]2)o1 | -47.3 |
| N#Cc1ccccc1S(=O)(=O)N1CCN(C(=O)c2ccc(-n3cncn3)c([N+](=O)[O-])c2)CC1 | -23.3 |
| CCOC(=O)N1CCN(C(=O)C2CC(=O)N(c3ccccc3)C2)CC1 (stereo not drawn) | 5.31 |
| O=C(Nc1cccc(C(=O)O)c1)/C(=C\c1ccc2c(c1)OCO2)NC(=O)c1ccc(Br)cc1 | 17.9 |
| c1ccc(-n2nnnc2SCc2ccccn2)cc1 | 7.26 |
| CCOC(=O)N1CCN(C(=O)c2cn(C)c3ccc(S(=O)(=O)N(C)C4CCCCC4)cc3c2=O)CC1 | -29.4 |
| Cc1cc(=O)oc2cc(OCC(=O)Nc3ccc(CN4CCOCC4)cc3)ccc12 | 3.15 |
| Cc1cccc(OCCCC(=O)Nc2ccc(S(=O)(=O)N3CCCC3)cc2)c1 | -21.3 |
| Cc1cc(S(=O)(=O)N2CCOCC2)ccc1OCC(=O)Nc1ccc(F)cc1 | -18.9 |
| O=C(CSc1nnc2c(n1)[nH]c1ccc(F)cc12)Nc1ccccc1F | 19.5 |
| CC(=O)Nc1ccc(OCC(O)CN2CCN(c3cccc(Cl)c3)CC2)cc1 (stereo not drawn) | -25.2 |
| O=C(CN1CCN(C(=O)c2ccccc2F)CC1)Nc1ccc(Br)cc1 | -64.6 |
| COc1ccc(-c2nc(-c3ccc(NC(=O)c4ccncc4)cc3)no2)cc1OC | 7.54 |
| Br.CCN1C2=NCCCN2c2cc(C)c(C)cc21 | -23.2 |

| SMILES | hERG current change (%, negative = inhibition) at 10uM [%] |
| --- | --- |
| CCCCC(=O)NC1(C(F)(F)F)NC(=O)N(C)C1=O (stereo not drawn) | 11.3 |
| CCc1c(C)nc2cc(-c3cccc(Br)c3)[nH]n2c1=O | -3.6 |
| O=C(C1CCN(C2CCN(Cc3cccc4c3OCO4)CC2)CC1)N1CCOCC1 | -34.7 |
| COc1cnc(SC)nc1Nc1ccc(C#N)cc1 | -66.8 |
| C#CCOc1c(Cl)cc(/C=N/O)cc1OC | 4.04 |
| C/C(=N/OCC(=O)NCCCCCCNC(=O)CO/N=C(/C)c1cccs1)c1cccs1 | -20.8 |
| COc1ccc(Cl)cc1NC(=O)CN(C)C(=O)C1CC(=O)N(Cc2ccc(C)cc2)C1 (stereo not drawn) | -50 |
| CCOC(=O)CNC(=O)Cn1cnc2c(nnn2-c2cccc(OC)c2)c1=O | 17.5 |
| Cc1cc(CNC(=O)c2ccc(C)c([N+](=O)[O-])c2)c2ccccc2n1 | 8.05 |
| Cc1cc(C(=O)N2CCN(C(=O)c3ccco3)CC2)ccc1[N+](=O)[O-] | -64.7 |
| Cc1cc(C)c2c(=O)[nH]n(C3CC(C)N(C)CC3C)c2n1 (stereo not drawn) | 4.5 |
| Fc1cccc(Cc2noc(CN3CCN(C4CCc5ccccc5C4)CC3)n2)c1 (stereo not drawn) | -78.6 |
| O=S(=O)(Nc1ccccc1O)c1cccc2cccnc12 | 8.14 |
| Cc1ccc(N2CC(C(=O)Nc3ccccc3C(=O)NC3CCCCC3)CC2=O)cc1 (stereo not drawn) | -5.81 |
| CCNS(=O)(=O)c1ccc(CCC(=O)N2CCN(c3cccc(Cl)c3)CC2)cc1 | -32.7 |
| C/C(=C\C(=O)c1sccc1Cl)N(C)C | 0.12 |
| CCCC(=O)Nc1c(C(=O)OCC)oc2ccccc12 | 1.98 |
| O=C(O)/C=C/c1cn(-c2ccccc2)nc1-c1ccccc1 | 3.71 |
| O=C(COC(=O)Cc1ccccc1)Nc1ccc(SC(F)F)cc1 | 5.27 |
| O=C(CSc1nc(=O)n(CCCN2CCOCC2)c2c1CCC2)Nc1cccc(F)c1 | -37.4 |
| COC(=O)c1cc(S(=O)(=O)NCC2CCN(Cc3ccc(F)cc3)CC2)cn1C | -19.6 |
| CCOC(=O)CCc1c(C)nc(SCc2ccc(C(=O)O)cc2)c(C#N)c1C | -11.7 |
